According to PubChem BioAssay (NCI):
This is part of a sample that, as a whole, favours compounds with a hit. Of some 83,000 tested, about 20% had one in any assay.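 Values shown are percent growth following 48 h exposure of cells in 96-well plates to a single concentration of compound; below 10 was considered active.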 A number with no mark means an inactive call. The source made the active and inactive calls.

What was measured:
Assay in all cases: NCI-60 one-dose screen, 48 h (100 = growth as untreated, 0 = no growth, -100 = all killed)
Details in all cases: 10 µM unless noted
[1] = system: SR leukemia
[2] = system: RPMI-8226 leukemia
[3] = system: OVCAR-8 ovarian
[4] = system: OVCAR-5 ovarian
[5] = system: OVCAR-4 ovarian
[6] = system: SK-OV-3 ovarian
[7] = system: IGROV1 ovarian
[8] = system: OVCAR-3 ovarian
[9] = system: HS 578T breast
[10] = system: NCI/ADR-RES ovarian

Row | Compound | growth [1] | growth [2] | growth [3] | growth [4] | growth [5] | growth [6] | growth [7] | growth [8] | growth [9] | growth [10]
1 | COc1cc(/C=C2\CN(S(=O)(=O)c3ccc(C)cc3)C/C(=C\c3cc(CN4CCOCC4)c(O)c(OC)c3)C2=O)cc(CN2CCOCC2)c1O | 4.35% (active) | -24.8% (active) | 2.94% (active) | -26% (active) | 24.8% | 42.6% | -17% (active) | -17.3% (active) | 27.3% | 5.42% (active)
2 | c1ccc2c(-c3nc4ccccc4[nH]3)cccc2c1 | 12.5% | 33.2% | 47.4% | 62.9% | 77.3% | 30.8% | 44.1% | 12.2% | 44.5% | -16.2% (active)
3 | Cc1cc(C)c(C(=O)c2cccs2)c(C)c1 | 86.1% | 98.1% | 106% | 98.1% | 109% | 101% | 97.7% | 113% | 109% | 105%
4 | COc1ccc2nc(N/N=C(\C)c3ccccn3)cc(C)c2c1 | -40.9% (active) | -25.1% (active) | 0.111% (active) | 20% | 14.8% | 15.8% | -44.1% (active) | -78.5% (active) | 6.09% (active) | 12.4%
5 | N#Cc1c(-c2ccccc2)cc(-c2ccccc2)n(CCCCCCC(=O)O)c1=O | 88.4% | 108% | 69.4% | 99.5% | 111% | 117% | 105% | 109% | 101% | 102%
6 | C/C(=C\CCc1ccoc1)CC/C=C(\C)CCCN1CCOCC1 | 21% | 20.8% | 71.5% | 63% | 58.3% | 74.4% | 71.3% | 51.8% | 69.9% | 74.5%
7 | CCOC(=O)CCC(=O)O[C@H]1[C@H](O[C@@H]2[C@@H](C)[C@H](O[C@H]3C[C@@](C)(OC)[C@@H](O)[C@H](C)O3)[C@@H](C)C(=O)O[C@H](CC)[C@@](C)(O)[C@H](O)[C@@H](C)C(=O)[C@H](C)C[C@@]2(C)O)O[C@H](C)C[C@@H]1N(C)C | 92% | 97.2% | 106% | 106% | 110% | 113% | 92.8% | 125% | 113% | 108%
8 | COc1ccc2nc(NC(=O)CN3CCn4c(nnc4C(F)(F)F)C3)sc2c1 | 87.8% | 90% | 96.5% | 97.9% | 104% | 105% | 92.8% | 93.7% | 97% | 93.6%
9 | NS(=O)(=O)c1cc(C2(O)NC(=O)c3ccccc32)ccc1Cl (stereo not given) | 91.9% | 93.2% | 103% | 99.1% | 112% | 108% | 97.1% | 123% | 118% | 107%
10 | COc1cc(/C=C2\CN(C)CC3=C2Nc2nc(SC)[nH]c(=O)c2C3c2cc(OC)c(OC)c(OC)c2)cc(OC)c1OC (stereo not given) | -2.83% (active) | 8.36% (active) | 1.09% (active) | 101% | 75.9% | 87.9% | 30.8% | 15.7% | 36.3% | -7.05% (active)
11 | N#CSCC1CC(O)(c2ccccc2)C(c2ccccc2)C(c2ccc(Cl)cc2)O1 (stereo not given) | -16% (active) | -4.14% (active) | -86.1% (active) | 0.178% (active) | -32.7% (active) | 49.5% | -30.7% (active) | -100% (active) | -32.3% (active) | -71.5% (active)
12 | O=C(NCCNC(=O)Oc1cccc2ccccc12)Oc1cccc2ccccc12 | 97.8% | 92.5% | 100% | 105% | 96.4% | 94.5% | 65.2% | 86.5% | 104% | 95.8%
13 | O=C1c2cccc3c([N+](=O)[O-])ccc(c23)C(=O)N1CCCCl | -6.13% [100 µM] (active) | -11.6% [100 µM] (active) | -64.2% [100 µM] (active) | -92.5% [100 µM] (active) | -97% [100 µM] (active) | -99.6% [100 µM] (active) | -57.7% [100 µM] (active) | -87.1% [100 µM] (active) | 23.3% [100 µM] | -37.9% [100 µM] (active)
14 | OCc1n(Cc2ccc3ccccc3c2)cc[n+]1Cc1ccc2ccccc2c1 | 15.9% | 13.5% | 60.7% | 62.3% | 23.9% | 75.9% | 21.9% | 39.9% | 66.1% | 103%
15 | CC1C(=O)NC2=Nc3ccccc3C(=O)NN21 (stereo not given) | 91.3% | 90.3% | 99.7% | 96.5% | 107% | 105% | 79.6% | 116% | 108% | 103%
16 | COc1ccc(-n2cnc3cc(C(=O)N4CCCCC4)ccc32)cc1 | 94.9% | 101% | 100% | 93.1% | 100% | 99.5% | 112% | 108% | 100% | 107%
17 | O=C(Nc1cccc(Cl)c1)Nc1cccc(Cl)c1 | 66.4% | 3.08% (active) | 77% | 86.8% | 62.4% | 93.4% | 91.4% | 15.1% | 80.7% | 55.6%
18 | COc1ccc(-c2c3c(N)nc(-c4ccncc4)nc3nc3c2c(C)nn3-c2ccccc2)cc1 | 17.1% | 84.3% | 63.2% | 64.7% | 11.4% | 53.4% | 77% | 22.4% | 71.2% | 74.5%
19 | CCCCCCCC[Si](OCC)(OCC)OCC | 79.4% | 99.2% | 98.9% | 104% | 103% | 105% | 94.6% | 106% | 109% | 108%
20 | COc1cc(C2CC(c3ccc(C)cc3)=NN2C=O)ccc1OCCN(C)C (stereo not given) | 89.2% | 90.2% | 92.6% | 94.3% | 97.9% | 96.2% | 101% | 103% | 87.5% | 90.9%
21 | O=C(Nc1ccccc1OC(=O)c1ccccc1)c1ccccc1 | 58.8% | 91.7% | 92.6% | 93.1% | 63.5% | 89.2% | 90.6% | 77.7% | 101% | 87.8%
22 | Cc1cc2c(cc1C)[n+](Cc1ccc3ccccc3n1)cn2Cc1ccc2ccccc2n1 | -20.2% (active) | -30.7% (active) | 6.48% (active) | 23.6% | 8.38% (active) | 0.95% (active) | -4.22% (active) | 3.63% (active) | 27.3% | 96.4%
23 | c1ccc(CN=C(NCc2ccccc2)NCc2ccccc2)cc1 | 77.4% | 43.5% | 56.4% | 100% | 30.2% | 73.5% | 60.4% | 51.4% | 96.7% | 86%
24 | CC(=O)c1ccc(NS(=O)(=O)c2ccc([N+](=O)[O-])cc2)cc1 | 83.8% | 101% | 106% | 98.2% | 112% | 95.7% | 107% | 108% | 115% | 109%
25 | COc1cccc(/C=N/Nc2nc3ccccc3s2)c1OC | 45.9% | 74.8% | 76.5% | 97.7% | 92.2% | 78.5% | 81.9% | 98.3% | 97.9% | 91.7%
26 | COc1cc(/C=N/NC(=O)c2ccc(C(F)(F)F)nc2Nc2ccc(Cl)cc2C)ccc1O | -14.6% (active) | 26.8% | 46.7% | 57.5% | 27.2% | 44.3% | 25.1% | 30.4% | -15.1% (active) | 30.3%
